Measurements as given in PubChem BioAssay (EPA / NIEHS).
Calls of active or inactive are those of the source. How the source made its calls: active means hit-call score of the fitted dose curve at least 0.9, where 1 is the maximum; inactive means score below 0.9.

Assays:
Details in all cases: mRNA level, 48 h; actives raise or lower the signal
[1] = read-out: Glutamate-cysteine ligase catalytic (GCLC), GCLC (gene 2729); assay: LTEA_HepaRG_GCLC: Life Technologies and Expression Analysis (LTEA) Assay for Glutamate-cysteine ligase catalytic (GCLC) using HepaRG (AID 2283498)
In short: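 HepaRG, 48 h exposure, 8-pt half-log series from 100 uM, 0.5% DMSO vehicle; TaqMan qRT-PCR for GCLC mRNA, housekeeping-normalized; bidirectional curve fit vs DMSO baseline.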

[2] = read-out: growth arrest and DNA damage 45 (GADD45G), GADD45G (gene 10912); assay: LTEA_HepaRG_GADD45G: Life Technologies and Expression Analysis (LTEA) Assay for growth arrest and DNA damage 45 (GADD45G) using HepaRG (AID 2283499)
In short: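 Concentration-response in HepaRG: 48 h dosing, 0.5% DMSO, highest level 100 uM. GADD45G expression by qRT-PCR, normalised to endogenous controls; bidirectional fit to DMSO.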

[3] = read-out: Glutamate-cysteine ligase regulatory (GCLM), GCLM (gene 2730); assay: LTEA_HepaRG_GCLM: Life Technologies and Expression Analysis (LTEA) Assay for Glutamate-cysteine ligase regulatory (GCLM) using HepaRG (AID 2283500)
In short: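 Endpoint is GCLM transcript level by qRT-PCR, normalized to three housekeeping genes, after 48 h chemical exposure of human HepaRG cells (0.5% DMSO vehicle, top 100 uM, half-log dilutions). Fitting was bidirectional relative to DMSO.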

[4] = read-out: Glutathione S-transferase M3 (GSTM3), GSTM3 (gene 2947); assay: LTEA_HepaRG_GSTM3: Life Technologies and Expression Analysis (LTEA) Assay for Glutathione S-transferase M3 (GSTM3) using HepaRG (AID 2283501)
In short: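 Expression of GSTM3 is determined by qRT-PCR in human liver HepaRG cells treated 48 h with an 8-point half-log range from 100 uM in 0.5% DMSO.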

[5] = read-out: Heat shock 70 kDa protein 1 (HSPA1A), gene 3303; assay: LTEA_HepaRG_HSPA1A: Life Technologies and Expression Analysis (LTEA) Assay for Heat shock 70 kDa protein 1 (HSPA1A) using HepaRG (AID 2283502)
In short: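 Cells were plated and cultured for 48 h, then switched to serum-free induction medium. Chemicals were added at eight half-log concentrations up to 100 uM for 48 h. RNA was then isolated and HSPA1A measured by qRT-PCR with bidirectional curve fitting against DMSO.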

[6] = read-out: 3-Hydroxy-3-Methylglutaryl-CoA Synthase 2 (HMGCS2), HMGCS2 (gene 3158); assay: LTEA_HepaRG_HMGCS2: Life Technologies and Expression Analysis (LTEA) Assay for 3-Hydroxy-3-Methylglutaryl-CoA Synthase 2 (HMGCS2) using HepaRG (AID 2283504)
In short: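 This steatosis marker was read as HMGCS2 mRNA change in HepaRG cells treated 48 h with up to 100 uM chemical. Normalisation used housekeeping genes; activity in either direction was fitted relative to 0.5% DMSO vehicle.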

HGF (gene 3082) = assay: LTEA_HepaRG_HGF: Life Technologies and Expression Analysis (LTEA) Assay for Hepatocyte Growth Facto (HGF) using HepaRG (AID 2283505)
In short: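 Using HepaRG monolayers kept in 0.5% DMSO, chemicals were tested in duplicate over eight half-log concentrations from 100 uM for 48 h. Endpoint: HGF mRNA change relative to DMSO, normalized to ACTB/GAPDH/POLR2A.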

[7] = read-out: Insulin Like Growth Factor 1 (IGF1), IGF1 (gene 3479); assay: LTEA_HepaRG_IGF1: Life Technologies and Expression Analysis (LTEA) Assay for Insulin Like Growth Factor 1 (IGF1) using HepaRG (AID 2283506)
In short: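 Cells are thawed, plated and cultured 48 h, then exposed in duplicate to chemical (highest 100 uM, half-log steps, 0.5% DMSO) for another 48 h. Total RNA is analysed by Fluidigm qRT-PCR for IGF1 expression relative to vehicle.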

[8] = read-out: Intercellular Adhesion Molecule 1 (ICAM1), ICAM1 (gene 3383); assay: LTEA_HepaRG_ICAM1: Life Technologies and Expression Analysis (LTEA) Assay for Intercellular Adhesion Molecule 1 (ICAM1) using HepaRG (AID 2283507)
In short: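 Using the human liver line HepaRG, compounds are tested in duplicate over 48 h at concentrations up to 100 uM. Expression is determined by TaqMan qRT-PCR, normalized to endogenous controls, and analysed relative to 0.5% DMSO vehicle.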

[9] = read-out: Insulin-like growth factor-binding protein 1 (IGFBP1), IGFBP1 (gene 3484); assay: LTEA_HepaRG_IGFBP1: Life Technologies and Expression Analysis (LTEA) Assay for Insulin-like growth factor-binding protein 1 (IGFBP1) using HepaRG (AID 2283508)
In short: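 HepaRG, 48 h, 8 conc. (max 100 uM, half-log), duplicates, 0.5% DMSO. Readout: TaqMan qRT-PCR, ACTB/GAPDH/POLR2A normalisation. Fit: bidirectional vs DMSO.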

[10] = read-out: Interleukin 6 (IL6), IL6 (gene 3569); assay: LTEA_HepaRG_IL6: Life Technologies and Expression Analysis (LTEA) Assay for Interleukin 6 (IL6) using HepaRG (AID 2283509)
In short: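 qRT-PCR read-out of IL6 transcript, normalized to three housekeeping genes, after 48 h chemical exposure of HepaRG cells; 8-point half-log series, top 100 uM, 0.5% DMSO vehicle. Bidirectional curve fitting against DMSO baseline.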

[11] = read-out: Potassium channel subfamily K member 1 (KCNK1), KCNK1 (gene 3775); assay: LTEA_HepaRG_KCNK1: Life Technologies and Expression Analysis (LTEA) Assay for Potassium channel subfamily K member 1 (KCNK1) using HepaRG (AID 2283511)
In short: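 HepaRG, 48 h exposure, 8-pt half-log series top 100 uM, 0.5% DMSO vehicle, duplicates. Readout: KCNK1 transcript by qRT-PCR (Fluidigm array), housekeeping-normalized; bidirectional curve fit relative to DMSO baseline.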

[12] = read-out: JUN Transcription Factor, JUN (gene 3725); assay: LTEA_HepaRG_JUN: Life Technologies and Expression Analysis (LTEA) Assay for JUN Transcription Factor using HepaRG (AID 2283513)
In short: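 Read-out is JUN transcript level by TaqMan qRT-PCR, normalized to ACTB, GAPDH and POLR2A, after 48 h chemical treatment of HepaRG cells. Concentration-response spanned eight half-log points up to 100 uM in 0.5% DMSO.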

[13] = read-out: Lipase C (LIPC), LIPC (gene 3990); assay: LTEA_HepaRG_LIPC: Life Technologies and Expression Analysis (LTEA) Assay for Lipase C (LIPC) using HepaRG (AID 2283514)
In short: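 HepaRG, 48 h exposure, 8-pt half-log series from 100 uM in 0.5% DMSO, duplicates. Readout: LIPC mRNA by Fluidigm qRT-PCR, housekeeping-normalized (ACTB/GAPDH/POLR2A). Gain or loss fitted bidirectionally against DMSO baseline.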

[14] = read-out: Lipoprotein lipase (LPL), LPL (gene 4023); assay: LTEA_HepaRG_LPL: Life Technologies and Expression Analysis (LTEA) Assay for Lipoprotein lipase (LPL) using HepaRG (AID 2283515)
In short: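 HepaRG, 48 h exposure, 8-pt half-log dilutions from 100 uM, 0.5% DMSO vehicle, duplicates; qRT-PCR (Fluidigm array) of LPL mRNA vs housekeeping genes; bidirectional curve fit relative to DMSO baseline.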

[15] = read-out: matrix metalloproteinase-10 (MMP10), MMP10 (gene 4319); assay: LTEA_HepaRG_MMP10: Life Technologies and Expression Analysis (LTEA) Assay for matrix metalloproteinase-10 (MMP10) using HepaRG (AID 2283517)
In short: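 Transcript levels come from Fluidigm qRT-PCR normalized to three housekeeping genes, with curves fitted bidirectionally against 0.5% DMSO. Human HepaRG cells were dosed for 48 hours at concentrations up to 100 uM.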

[16] = read-out: Keratin 19 (KRT19), KRT19 (gene 3880); assay: LTEA_HepaRG_KRT19: Life Technologies and Expression Analysis (LTEA) Assay for Keratin 19 (KRT19) using HepaRG (AID 2283512)
In short: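 Readout is qRT-PCR of KRT19 mRNA, normalized to ACTB, GAPDH and POLR2A, from HepaRG cells treated 48 h with eight-point half-log dilutions topping at 100 uM. Activity in either direction is scored relative to 0.5% DMSO vehicle.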

In the case of `O=C(O)Cc1cc(I)c(Oc2cc(I)c(O)c(I)c2)c(I)c1`, the AC50 [1] is reported as 57.9 µM (active), the AC50 [2] is reported as 7.52 µM (active) and the outcome [3] is reported as “inactive”. The AC50 [4] was 33.5 µM (active), the AC50 [5] was 54 µM (active) and the AC50 [6] was 49.5 µM (active). For the same molecule, the AC50 (HGF (gene 3082)) was 52.7 µM (active), the outcome [7] was “inactive” and the AC50 [8] was 54.8 µM (active). The AC50 [9] was 55.7 µM (active), the AC50 [10] was 54 µM (active) and the AC50 [11] was 53.9 µM (active). The AC50 [12] was 52.3 µM (active), the AC50 [13] was 52.2 µM (active) and the AC50 [14] was 60.6 µM (active). For the same molecule, the AC50 [15] was 51.5 µM (active).
In the case of `c1ccc2cc3c(ccc4ccccc43)cc2c1`, the outcome [1] is reported as “inactive”, the AC50 [2] is reported as 15.5 µM (active) and the AC50 [3] is reported as 38.8 µM (active). For the same molecule, the outcome [4] was “inactive”, the outcome [5] was “inactive” and the AC50 [6] was 19.7 µM (active). For the same molecule, the outcome (HGF (gene 3082)) was “inactive”, the AC50 [7] was 20.1 µM (active) and the outcome [8] was “inactive”. The AC50 [9] was 8.36 µM (active), the outcome [10] was “inactive” and the outcome [11] was “inactive”. The AC50 [16] was 5.58 µM (active), the outcome [12] was “inactive” and the AC50 [13] was 12.7 µM (active). For the same molecule, the AC50 [14] was 7.72 µM (active) and the outcome [15] was “inactive”.
